Measured values as given in PubChem BioAssay AID1159580 (chemical genetic matrix, 2015).
“And” between values parts separate entries of the source, which are not always exact repeats. Equal values may be shown once. In all, about 5,500 compounds went through this assay and about 2,000 (36%) were called active. Inconclusive results (about 18%) are left out. Rule as the data show it: active = normalized growth mostly below about 0.91 (no sharp cut-off); inconclusive = no clear call, values can overlap the other calls; inactive = mostly above about 0.92. The list shows a part of the results.

Test: chemical genetic growth profiling, strain panel (AID 1159580);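 also: tested at 20 µM; growth read once vehicle control cultures reached saturation at 30 °C; 1 = growth at the plate median or of vehicle wells; lower values mean less growth of the strain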
Details: growth OD

Measured: normalized growth

O=C1CCCN1CC#CCN1CCCC1
inactive: S. cerevisiae deletion strains, locus YJR075W, strain HOC1, hits give low values 0.988 and 1 | S. cerevisiae deletion strains, locus YKL009W, strain mrt4, hits give low values 1.02 and 1.05 | S. cerevisiae deletion strains, locus YKL068W, hits give low values 1 | S. cerevisiae deletion strains, locus YKL085W, strain MDH1 (second series), hits give low values 1.02 | S. cerevisiae deletion strains, locus YKL085W, strain MDH1, hits give low values 1.02 | S. cerevisiae deletion strains, locus YKL160W, strain elf1, hits give low values 1.02 | S. cerevisiae deletion strains, locus YKL190W, strain CNB1, hits give low values 0.989 and 1.02 | S. cerevisiae deletion strains, locus YKR001C, strain vps1, hits give low values 1.01 and 1.02 | S. cerevisiae deletion strains, locus YKR026C, strain gcn3, hits give low values 1.02 | S. cerevisiae deletion strains, locus YKR091W, strain srl3, hits give low values 1.02 | S. cerevisiae deletion strains, locus YLL001W, strain dnm1, hits give low values 1.02 | S. cerevisiae deletion strains, locus YLL026W, hits give low values 1.01 | S. cerevisiae deletion strains, locus YLL041C, strain sdh2, hits give low values 1.02 | S. cerevisiae deletion strains, locus YLR027C, strain aat2, hits give low values 1.02 | S. cerevisiae deletion strains, locus YLR039C, strain RIC1, hits give low values 1.03 and 1.01 | S. cerevisiae deletion strains, locus YLR058C, strain SHM2, hits give low values 1.01 | S. cerevisiae deletion strains, locus YLR102C, strain apc9, hits give low values 1.01 and 1.02 | S. cerevisiae deletion strains, locus YLR113W, strain HOG1, hits give low values 1.04 | S. cerevisiae deletion strains, locus YLR221C, strain rsa3, hits give low values 1 | S. cerevisiae deletion strains, locus YLR258W, strain gsy2, hits give low values 1.02 | S. cerevisiae deletion strains, locus YLR262C, strain YPT6 (second series), hits give low values 1.03 | S. cerevisiae deletion strains, locus YLR262C, strain YPT6, hits give low values 1.05 and 1.02 | S. cerevisiae deletion strains, locus YLR268W, strain sec22, hits give low values 1.02 and 0.991 | S. cerevisiae deletion strains, locus YLR320W, strain mms22, hits give low values 1.02 | S. cerevisiae deletion strains, locus YLR330W, strain CHS5, hits give low values 1 and 1.01 | S. cerevisiae deletion strains, locus YLR342W, strain FKS1 (second series), hits give low values 1.02 and 1.06 | S. cerevisiae deletion strains, locus YLR342W, strain FKS1, hits give low values 1.02 | S. cerevisiae deletion strains, locus YLR357W, strain rsc2, hits give low values 1.05 | S. cerevisiae deletion strains, locus YLR370C, strain arc18, hits give low values 1.02 | S. cerevisiae deletion strains, locus YLR371W, strain rom2, hits give low values 0.994 and 1.03 | S. cerevisiae deletion strains, locus YLR384C, strain iki3, hits give low values 1.03 | S. cerevisiae deletion strains, locus YLR418C, strain cdc73, hits give low values 1.05 and 0.979 | S. cerevisiae deletion strains, locus YML016C, strain PPZ1, hits give low values 1.01 | S. cerevisiae deletion strains, locus YML032C, strain rad52, hits give low values 1.01 and 1.04 | S. cerevisiae deletion strains, locus YML120C, strain ndi1, hits give low values 1.03 | S. cerevisiae deletion strains, locus YML124C, strain tub3, hits give low values 1 | S. cerevisiae deletion strains, locus YMR058W, strain fet3, hits give low values 1.03 | S. cerevisiae deletion strains, locus YMR078C, strain ctf18, hits give low values 1.03 and 1.02 | S. cerevisiae deletion strains, locus YMR125W, strain sto1, hits give low values 1.04 | S. cerevisiae deletion strains, locus YMR129W, hits give low values 1.03 | S. cerevisiae deletion strains, locus YMR205C, strain PFK2, hits give low values 1.02 | S. cerevisiae deletion strains, locus YMR223W, strain ubp8, hits give low values 1.02 and 1.03 | S. cerevisiae deletion strains, locus YMR231W, strain pep5, hits give low values 1.03 | S. cerevisiae deletion strains, locus YMR263W, strain SAP30, hits give low values 1.01 | S. cerevisiae deletion strains, locus YMR307W, strain GAS1, hits give low values 1 and 0.983 | S. cerevisiae deletion strains, locus YNL067W, strain RPL9B, hits give low values 0.998 and 1.01 | S. cerevisiae deletion strains, locus YNL071W, strain lat1, hits give low values 1.02 | S. cerevisiae deletion strains, locus YNL128W, strain TEP1, hits give low values 1.01 | S. cerevisiae deletion strains, locus YNL153C, strain GIM3, hits give low values 1.03 and 0.992 | S. cerevisiae deletion strains, locus YNL175C, strain NOP13, hits give low values 0.992 | S. cerevisiae deletion strains, locus YNL183C, strain NPR1, hits give low values 0.999 | S. cerevisiae deletion strains, locus YNL197C, strain WHI3, hits give low values 0.986 | S. cerevisiae deletion strains, locus YNL209W, strain ssb2, hits give low values 1.02 | S. cerevisiae deletion strains, locus YNL224C, strain SQS1, hits give low values 1.01 | S. cerevisiae deletion strains, locus YNL233W, strain BNI4, hits give low values 0.993 and 0.996 | S. cerevisiae deletion strains, locus YNL248C, strain rpa49, hits give low values 1.03 | S. cerevisiae deletion strains, locus YNL250W, strain rad50, hits give low values 1.02 and 1.01 | S. cerevisiae deletion strains, locus YNL271C, strain bni1, hits give low values 1.01 and 1.03 | S. cerevisiae deletion strains, locus YNL298W, strain CLA4, hits give low values 1.03 | S. cerevisiae deletion strains, locus YNL307C, strain MCK1, hits give low values 1.02 and 1.03 | S. cerevisiae deletion strains, locus YNL322C, strain KRE1 (second series), hits give low values 1.02 | S. cerevisiae deletion strains, locus YNL322C, strain KRE1, hits give low values 1 and 1.01 | S. cerevisiae deletion strains, locus YNR049C, strain mso1, hits give low values 1.02 | S. cerevisiae deletion strains, locus YNR052C, strain pop2, hits give low values 1.01 and 1.04 | S. cerevisiae deletion strains, locus YOL006C, strain TOP1, hits give low values 1.03 and 1.04 | S. cerevisiae deletion strains, locus YOL012C, strain htz1 0.71 and 1.25 | S. cerevisiae deletion strains, locus YOL147C, strain pex11, hits give low values 1.01 | S. cerevisiae deletion strains, locus YOR001W, strain rrp6, hits give low values 1.04 | S. cerevisiae deletion strains, locus YOR061W, strain CKA2, hits give low values 1.01 | S. cerevisiae deletion strains, locus YOR069W, strain VPS5, hits give low values 1 and 1.01 | S. cerevisiae deletion strains, locus YOR070C, strain gyp1, hits give low values 1.02 | S. cerevisiae deletion strains, locus YOR080W, strain dia2, hits give low values 1.03 | S. cerevisiae deletion strains, locus YOR083W, strain WHI5 (second series), hits give low values 1.02 | S. cerevisiae deletion strains, locus YOR083W, strain WHI5, hits give low values 1.02 | S. cerevisiae deletion strains, locus YOR106W, strain vam3, hits give low values 1.05 | S. cerevisiae deletion strains, locus YOR136W, strain idh2, hits give low values 1.01 and 1.02 | S. cerevisiae deletion strains, locus YOR144C, strain elg1, hits give low values 1 and 1.01 | S. cerevisiae deletion strains, locus YOR184W, strain ser1, hits give low values 1.04 and 1.05 | S. cerevisiae deletion strains, locus YOR231W, strain MKK1, hits give low values 1.06 | S. cerevisiae deletion strains, locus YOR265W, strain rbl2, hits give low values 1.02 | S. cerevisiae deletion strains, locus YOR270C, strain vph1, hits give low values 1.08 | S. cerevisiae deletion strains, locus YOR290C, strain snf2, hits give low values 1.02 | S. cerevisiae deletion strains, locus YOR316C, strain cot1, hits give low values 1.01 | S. cerevisiae deletion strains, locus YPL051W, strain arl3, hits give low values 1.02 | S. cerevisiae deletion strains, locus YPL055C, strain LGE1, hits give low values 0.986 and 1.01 | S. cerevisiae deletion strains, locus YPL078C, strain atp4, hits give low values 1.04 | S. cerevisiae deletion strains, locus YPL106C, strain sse1, hits give low values 1.02 | S. cerevisiae deletion strains, locus YPL240C, strain hsp82, hits give low values 1.03 | S. cerevisiae deletion strains, locus YPL241C, strain CIN2, hits give low values 1 and 1.01 | S. cerevisiae deletion strains, locus YPL256C, strain CLN2, hits give low values 1.02 | S. cerevisiae deletion strains, locus YPR119W, strain clb2, hits give low values 1.01 | S. cerevisiae deletion strains, locus YPR141C, strain kar3, hits give low values 1.01 | S. cerevisiae deletion strains, locus YPR163C, strain tif3, hits give low values 1.02 and 1 | S. cerevisiae deletion strains, locus YPR167C, strain met16, hits give low values 1.02 and 1.03 | S. cerevisiae deletion strains, strain wtn01, hits give low values 1.03 and 1.02 | S. cerevisiae strains, strain wild type, hits give low values 1 and 1.01
